Substitutions are numbered along the chain they refer to.
Tests used:
Assay in all cases: protein-binding microarray (PBM); PBM: ~300 nM protein, 6 mM HEPES pH 7.8, 80 mM KCl, 0.5 mM EDTA, 0.5 mM EGTA, 6% glycerol, 35 ng/ul poly-dIdC, 1% milk, 1 h, room temperature; Ap Aiptasia and Nv Nematostella (sea anemones) / Co Capsaspora / Aq Amphimedon (sponge) / Dm Drosophila / Hu human; RHD is the Rel homology domain; high values mean tight binding
Conditions in all cases: dsDNA, one strand shown
GST-Ap-NF-kB RHD = biological target: T1, GST-Ap-NF-kB RHD (Exaiptasia pallida (Aiptasia), UniProt A0A913YAJ5 2-422)
T1 sequence: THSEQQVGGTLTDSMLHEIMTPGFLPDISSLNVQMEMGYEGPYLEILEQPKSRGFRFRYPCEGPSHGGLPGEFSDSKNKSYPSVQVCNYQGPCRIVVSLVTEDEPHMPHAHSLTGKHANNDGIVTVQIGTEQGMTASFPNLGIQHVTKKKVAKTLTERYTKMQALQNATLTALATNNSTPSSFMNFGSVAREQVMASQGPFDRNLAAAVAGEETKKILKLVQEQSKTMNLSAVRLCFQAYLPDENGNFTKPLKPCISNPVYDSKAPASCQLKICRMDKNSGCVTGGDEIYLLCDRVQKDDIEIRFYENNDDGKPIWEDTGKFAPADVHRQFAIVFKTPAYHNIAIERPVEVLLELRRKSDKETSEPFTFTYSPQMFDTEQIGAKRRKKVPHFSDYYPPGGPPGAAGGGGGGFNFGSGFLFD

[1] = biological target: T2, GST-Nv-NF-kB (Cys allele) (Nematostella vectensis, UniProt E5G601 2-411)
T2 sequence: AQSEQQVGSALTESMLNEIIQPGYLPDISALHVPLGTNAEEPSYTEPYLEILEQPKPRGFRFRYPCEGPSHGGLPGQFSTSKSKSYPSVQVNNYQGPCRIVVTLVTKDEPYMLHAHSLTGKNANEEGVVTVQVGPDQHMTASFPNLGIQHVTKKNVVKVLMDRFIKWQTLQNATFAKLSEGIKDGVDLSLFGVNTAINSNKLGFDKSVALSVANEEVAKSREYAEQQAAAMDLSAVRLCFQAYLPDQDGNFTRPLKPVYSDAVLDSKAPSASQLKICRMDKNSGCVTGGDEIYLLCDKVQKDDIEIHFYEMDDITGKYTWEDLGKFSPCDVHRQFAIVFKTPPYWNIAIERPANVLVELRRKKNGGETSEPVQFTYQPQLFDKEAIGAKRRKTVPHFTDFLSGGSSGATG

[2] = biological target: T3, GST-Nv-NF-kB (Ser allele) (Nematostella vectensis, UniProt A7UNT2 2-411)
T3 sequence: T2 sequence with Q21R, C66S, S207N, E215Q, V217A, E225K, A268E, D399E

GST-Co-NF-kB = biological target: T4, GST-Co-NF-kB (Capsaspora owczarzaki, UniProt F1ARL5 200-546)
T4 sequence: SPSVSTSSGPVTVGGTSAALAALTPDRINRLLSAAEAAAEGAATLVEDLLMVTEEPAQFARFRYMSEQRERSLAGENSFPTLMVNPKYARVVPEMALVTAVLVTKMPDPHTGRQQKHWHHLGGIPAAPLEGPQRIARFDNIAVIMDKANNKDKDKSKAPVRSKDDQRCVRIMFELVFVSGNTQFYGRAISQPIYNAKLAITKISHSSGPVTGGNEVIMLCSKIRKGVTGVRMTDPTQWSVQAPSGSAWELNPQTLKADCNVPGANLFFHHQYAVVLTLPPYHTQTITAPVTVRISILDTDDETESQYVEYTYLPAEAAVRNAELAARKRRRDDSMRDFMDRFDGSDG

GST-Dm-Relish = biological target: T5, GST-Dm-Relish (Drosophila melanogaster, UniProt Q94527 99-473)
T5 sequence: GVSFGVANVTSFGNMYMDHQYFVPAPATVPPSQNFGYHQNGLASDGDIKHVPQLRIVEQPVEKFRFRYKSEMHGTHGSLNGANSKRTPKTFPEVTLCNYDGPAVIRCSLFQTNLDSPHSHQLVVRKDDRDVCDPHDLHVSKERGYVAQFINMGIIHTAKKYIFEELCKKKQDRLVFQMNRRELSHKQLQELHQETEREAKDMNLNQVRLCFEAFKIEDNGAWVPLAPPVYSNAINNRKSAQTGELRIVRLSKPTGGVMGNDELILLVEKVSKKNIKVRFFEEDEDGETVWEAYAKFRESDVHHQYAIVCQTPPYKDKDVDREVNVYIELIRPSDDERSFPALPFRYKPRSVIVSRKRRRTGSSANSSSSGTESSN

GST-Aq-NF-kB = biological target: T6, GST-Aq-NF-kB (Amphimedon queenslandica, UniProt A9Y5G7 2-389)
T6 sequence: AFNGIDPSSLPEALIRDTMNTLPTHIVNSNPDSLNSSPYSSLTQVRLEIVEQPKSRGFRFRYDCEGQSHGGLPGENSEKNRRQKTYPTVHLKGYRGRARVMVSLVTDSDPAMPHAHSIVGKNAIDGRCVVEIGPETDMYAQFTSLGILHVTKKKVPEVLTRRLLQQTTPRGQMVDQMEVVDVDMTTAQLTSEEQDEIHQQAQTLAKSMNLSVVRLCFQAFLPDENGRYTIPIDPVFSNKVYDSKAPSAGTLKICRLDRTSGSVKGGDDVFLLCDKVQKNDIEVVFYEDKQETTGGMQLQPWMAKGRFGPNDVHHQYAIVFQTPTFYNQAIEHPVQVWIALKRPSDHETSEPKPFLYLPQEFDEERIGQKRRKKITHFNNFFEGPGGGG

GST-Hu-p50 = GST-Hu-p50 (Homo sapiens, UniProt P19838 7-356)
Chain of GST-Hu-p50 (P19838 7-356): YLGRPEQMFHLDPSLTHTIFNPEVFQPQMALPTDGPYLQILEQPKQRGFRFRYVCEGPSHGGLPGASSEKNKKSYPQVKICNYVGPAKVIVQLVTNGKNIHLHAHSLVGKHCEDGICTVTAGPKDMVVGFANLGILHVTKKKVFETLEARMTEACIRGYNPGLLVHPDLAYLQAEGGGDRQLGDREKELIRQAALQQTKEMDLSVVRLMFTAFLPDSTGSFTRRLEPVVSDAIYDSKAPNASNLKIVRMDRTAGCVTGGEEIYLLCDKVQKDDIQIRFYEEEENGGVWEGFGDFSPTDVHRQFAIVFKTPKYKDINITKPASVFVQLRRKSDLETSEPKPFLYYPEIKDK

Sequence	binding signal (GST-Ap-NF-kB RHD)	binding signal [1]	binding signal [2]	binding signal (GST-Co-NF-kB)	binding signal (GST-Dm-Relish)	binding signal (GST-Aq-NF-kB)	binding signal (GST-Hu-p50)
CCGATTAACATCAAGTATTCCCCTGATGTTAATCGGGTCTTGATTCGCTTGACGCTGCTG	8.17 z-score	9.28 z-score	8.86 z-score	7.58 z-score	7.14 z-score	6.74 z-score	5.87 z-score
CCGATTAACATCAGGGGGCAATATGATGTTAATCGGGTCTTGATTCGCTTGACGCTGCTG	3.43 z-score	3.24 z-score	3.15 z-score	4.37 z-score	2.2 z-score	3.54 z-score	3.82 z-score
CCGATTAACATCAGGAAAATCCCTGATGTTAATCGGGTCTTGATTCGCTTGACGCTGCTG	5.62 z-score	7.7 z-score	4.73 z-score	2.51 z-score	7.08 z-score	8.07 z-score	5.88 z-score
CCGATTAACATCATGGGGGGTAATGATGTTAATCGGGTCTTGATTCGCTTGACGCTGCTG	3.64 z-score	3.18 z-score	2.78 z-score	5.06 z-score	2.79 z-score	3.56 z-score	3.21 z-score
CCGATTAACATCAGACTTTCCCATGATGTTAATCGGGTCTTGATTCGCTTGACGCTGCTG	3 z-score	4.28 z-score	3.69 z-score	2.74 z-score	1.53 z-score	4.28 z-score	3.45 z-score
CCGATTAACATCAAAATACCCCCTGATGTTAATCGGGTCTTGATTCGCTTGACGCTGCTG	9.02 z-score	7.56 z-score	8.62 z-score	7.21 z-score	7.72 z-score	7.21 z-score	6.58 z-score
CCGATTAACATCAAAATAACCCCTGATGTTAATCGGGTCTTGATTCGCTTGACGCTGCTG	6.69 z-score	5.59 z-score	5.3 z-score	3.27 z-score	4.93 z-score	5.19 z-score	5.2 z-score
CCGATTAACATCAGGGGAATCACTGATGTTAATCGGGTCTTGATTCGCTTGACGCTGCTG	8.92 z-score	8.19 z-score	8.51 z-score	6.78 z-score	10.6 z-score	7.41 z-score	6.51 z-score
CCGATTAACATCATTCCCGGGAATGATGTTAATCGGGTCTTGATTCGCTTGACGCTGCTG	2.49 z-score	4.09 z-score	3.45 z-score	5.77 z-score	1.81 z-score	3.95 z-score	2.31 z-score
CCGATTAACATCAGGAACTTCCCTGATGTTAATCGGGTCTTGATTCGCTTGACGCTGCTG	4.62 z-score	5.28 z-score	3.16 z-score	1.73 z-score	4.4 z-score	7.58 z-score	3.6 z-score
CCGATTAACATCAAAGTCCCCCGTGATGTTAATCGGGTCTTGATTCGCTTGACGCTGCTG	6.78 z-score	5.8 z-score	6.12 z-score	6.7 z-score	7.35 z-score	5.87 z-score	5.37 z-score
CCGATTAACATCAGGGCAACCCCTGATGTTAATCGGGTCTTGATTCGCTTGACGCTGCTG	3.77 z-score	2.55 z-score	1.13 z-score	1.28 z-score	4.15 z-score	5.95 z-score	3.08 z-score
CCGATTAACATCACGGGGAATCCTGATGTTAATCGGGTCTTGATTCGCTTGACGCTGCTG	9.87 z-score	9.94 z-score	8.84 z-score	8.28 z-score	10 z-score	7.48 z-score	6.2 z-score
CCGATTAACATCAATAATTACCCTGATGTTAATCGGGTCTTGATTCGCTTGACGCTGCTG	2.91 z-score	4.26 z-score	4.81 z-score	3.12 z-score	3.09 z-score	3.72 z-score	3.55 z-score
CCGATTAACATCAGAAGTGGGAATGATGTTAATCGGGTCTTGATTCGCTTGACGCTGCTG	2.07 z-score	2 z-score	1.53 z-score	2.78 z-score	1.15 z-score	2.35 z-score	1.13 z-score
CCGATTAACATCAGGGGAATAAATGATGTTAATCGGGTCTTGATTCGCTTGACGCTGCTG	6.25 z-score	7.82 z-score	8.47 z-score	8.22 z-score	5.48 z-score	5.94 z-score	5.62 z-score
CCGATTAACATCACTATATTCCCTGATGTTAATCGGGTCTTGATTCGCTTGACGCTGCTG	3.08 z-score	3.16 z-score	3.56 z-score	3.19 z-score	1.62 z-score	2.6 z-score	1.77 z-score
CCGATTAACATCACACTACCCCCTGATGTTAATCGGGTCTTGATTCGCTTGACGCTGCTG	4.66 z-score	2.12 z-score	4.06 z-score	3.89 z-score	1.77 z-score	2.65 z-score	3.3 z-score
CCGATTAACATCACGGGGGATTATGATGTTAATCGGGTCTTGATTCGCTTGACGCTGCTG	7.59 z-score	6.57 z-score	7 z-score	6.84 z-score	6.41 z-score	5.87 z-score	6.67 z-score

— PMC5700166
